For some of these results: Results with a measured potency or affinity are listed apart.
Legend:
Design in all cases: scale not given: direction of the effect not stated beside the values
[1] = biological target: Protein translocase subunit SecA (Escherichia coli (strain K12)) (UniProt P10408); assay: Assay to Identify E. coli SecA ATPase Inhibitors; format: functional; details: 30 µM
[2] = biological target: T1, Ubiquitin-activating enzyme e1, putative (Leishmania donovani (strain BPK282A1)) (UniProt E9BSI1); assay: Leishmania donovani Ubiquitin Activating Enzyme (LdE1); format: functional; details: 30 µM
T1 sequence (whole entry): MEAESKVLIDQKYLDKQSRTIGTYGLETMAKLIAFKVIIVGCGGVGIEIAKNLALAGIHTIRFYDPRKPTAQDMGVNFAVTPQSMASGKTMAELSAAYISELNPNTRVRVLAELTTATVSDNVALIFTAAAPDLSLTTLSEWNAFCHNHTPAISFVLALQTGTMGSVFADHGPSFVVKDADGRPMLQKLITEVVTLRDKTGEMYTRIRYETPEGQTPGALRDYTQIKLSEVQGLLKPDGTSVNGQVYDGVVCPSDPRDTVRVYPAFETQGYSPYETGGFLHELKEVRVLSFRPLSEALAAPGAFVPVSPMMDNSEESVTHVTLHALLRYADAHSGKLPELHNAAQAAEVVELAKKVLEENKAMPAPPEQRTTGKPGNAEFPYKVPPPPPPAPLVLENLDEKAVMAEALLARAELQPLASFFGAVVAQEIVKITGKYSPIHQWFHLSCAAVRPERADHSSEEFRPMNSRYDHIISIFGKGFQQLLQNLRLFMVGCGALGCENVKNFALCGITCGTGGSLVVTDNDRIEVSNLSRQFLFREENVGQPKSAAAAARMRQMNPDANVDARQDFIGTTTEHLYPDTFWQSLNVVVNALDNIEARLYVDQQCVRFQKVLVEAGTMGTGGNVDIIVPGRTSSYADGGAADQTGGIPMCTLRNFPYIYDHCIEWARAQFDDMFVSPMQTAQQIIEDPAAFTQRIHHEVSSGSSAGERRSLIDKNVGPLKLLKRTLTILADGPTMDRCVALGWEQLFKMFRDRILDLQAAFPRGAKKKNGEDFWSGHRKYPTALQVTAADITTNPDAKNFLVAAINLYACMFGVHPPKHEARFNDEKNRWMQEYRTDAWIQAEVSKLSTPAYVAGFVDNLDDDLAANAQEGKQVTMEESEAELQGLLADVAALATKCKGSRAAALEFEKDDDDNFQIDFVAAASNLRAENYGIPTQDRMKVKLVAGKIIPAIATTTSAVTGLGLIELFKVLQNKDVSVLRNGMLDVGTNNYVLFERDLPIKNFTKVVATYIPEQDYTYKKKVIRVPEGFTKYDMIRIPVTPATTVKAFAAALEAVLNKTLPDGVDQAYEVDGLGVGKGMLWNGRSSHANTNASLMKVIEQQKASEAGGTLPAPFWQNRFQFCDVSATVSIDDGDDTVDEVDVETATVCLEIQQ

[3] = biological target: Sialic acid-binding Ig-like lectin 9 (Homo sapiens) (UniProt Q9Y336); assay: Hs-Siglec9 ALPHAscreen SOP 20170721; details: 10 µM
Sequence of Sialic acid-binding Ig-like lectin 9 (Homo sapiens) (Q9Y336 whole entry): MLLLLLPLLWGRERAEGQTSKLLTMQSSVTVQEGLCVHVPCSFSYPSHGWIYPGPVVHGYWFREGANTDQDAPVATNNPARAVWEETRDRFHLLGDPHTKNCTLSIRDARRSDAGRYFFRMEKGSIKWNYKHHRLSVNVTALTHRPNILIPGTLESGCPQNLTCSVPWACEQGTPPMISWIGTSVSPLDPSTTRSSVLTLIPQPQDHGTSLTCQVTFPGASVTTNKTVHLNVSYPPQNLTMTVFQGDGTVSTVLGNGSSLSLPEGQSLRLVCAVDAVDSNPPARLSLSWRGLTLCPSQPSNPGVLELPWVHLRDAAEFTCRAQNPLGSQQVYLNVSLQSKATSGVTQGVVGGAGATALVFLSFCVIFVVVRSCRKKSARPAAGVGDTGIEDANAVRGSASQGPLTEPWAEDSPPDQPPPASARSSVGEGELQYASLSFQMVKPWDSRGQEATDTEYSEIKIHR

[4] = tested on: Trypanosoma cruzi; assay: Trypanosoma cruzi phosphomannomutase and mannose-1-phosphate guanylyltransferase assay; format: functional; details: 10 µM
[5] = biological target: T2, Arginase-2, mitochondrial (Homo sapiens) (UniProt P78540); assay: in vitro enzyme assay to detect the production of urea directly proportional to the activity of Arginase II; format: functional; details: 33.3 µM; further: in the data most compounds retested in dose-response had high values
T2 sequence (whole entry): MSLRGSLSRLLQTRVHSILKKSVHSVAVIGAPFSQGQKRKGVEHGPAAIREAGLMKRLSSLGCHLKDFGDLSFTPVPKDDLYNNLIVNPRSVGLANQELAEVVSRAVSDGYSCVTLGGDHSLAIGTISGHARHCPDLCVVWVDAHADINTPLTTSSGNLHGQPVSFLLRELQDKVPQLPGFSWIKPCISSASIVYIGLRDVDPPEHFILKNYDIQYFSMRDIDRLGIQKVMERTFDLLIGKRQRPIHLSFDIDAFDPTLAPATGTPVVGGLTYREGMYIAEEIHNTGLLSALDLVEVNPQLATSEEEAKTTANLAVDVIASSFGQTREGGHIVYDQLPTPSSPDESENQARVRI

[6] = biological target: T3, Proteasome subunit beta (Trypanosoma cruzi) (UniProt O96673); assay: Trypanosoma cruzi proteasome chymotrypsin-like activity (TcProtChymo) assay.; further: in the data most compounds retested in dose-response had high values; format: functional; details: 9.37 µM
T3 sequence (whole entry): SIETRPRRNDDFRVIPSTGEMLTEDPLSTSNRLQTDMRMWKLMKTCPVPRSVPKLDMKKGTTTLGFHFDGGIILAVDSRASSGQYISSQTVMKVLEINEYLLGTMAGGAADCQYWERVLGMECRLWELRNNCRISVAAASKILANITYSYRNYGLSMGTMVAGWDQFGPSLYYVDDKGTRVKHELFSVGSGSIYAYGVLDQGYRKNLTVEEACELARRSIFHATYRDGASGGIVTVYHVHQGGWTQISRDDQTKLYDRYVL

[7] = species: Homo sapiens; assay: To identify inhibition of the IFN signalling (Jak-Stat) pathway via expression of an eGFP reporter gene under the control of an IFN-stimulated response element (ISRE) containing MxA promoter.; format: functional; details: 30 µM
[8] = biological target: T4, Tyrosyl-tRNA synthetase, putative (Trypanosoma cruzi (strain CL Brener)) (UniProt Q4DSP6); assay: Trypanosoma cruzi tyrosyl tRNA synthetase (TcYRS) _High Tyrosine SOP; format: functional; details: 30 µM; further: in the data most compounds retested in dose-response had high values
T4 sequence (whole entry): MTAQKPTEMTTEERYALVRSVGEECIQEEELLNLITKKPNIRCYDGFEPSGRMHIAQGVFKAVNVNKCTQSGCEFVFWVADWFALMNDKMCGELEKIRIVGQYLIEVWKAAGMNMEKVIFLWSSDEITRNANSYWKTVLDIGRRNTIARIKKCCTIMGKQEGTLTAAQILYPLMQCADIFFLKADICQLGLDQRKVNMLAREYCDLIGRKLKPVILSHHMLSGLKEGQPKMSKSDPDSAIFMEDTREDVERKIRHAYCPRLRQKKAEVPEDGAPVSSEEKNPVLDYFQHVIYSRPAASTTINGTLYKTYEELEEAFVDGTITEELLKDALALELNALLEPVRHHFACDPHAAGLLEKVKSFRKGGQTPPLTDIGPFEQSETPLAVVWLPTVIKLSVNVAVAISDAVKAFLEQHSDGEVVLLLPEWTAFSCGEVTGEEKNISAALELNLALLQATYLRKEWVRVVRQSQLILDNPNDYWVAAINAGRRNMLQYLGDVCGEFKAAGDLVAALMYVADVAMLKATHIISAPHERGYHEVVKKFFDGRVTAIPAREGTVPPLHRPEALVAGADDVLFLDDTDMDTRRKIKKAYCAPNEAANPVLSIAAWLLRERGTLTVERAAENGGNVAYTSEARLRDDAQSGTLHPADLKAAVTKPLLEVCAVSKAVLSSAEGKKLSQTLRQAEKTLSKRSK

[9] = biological target: T4, Tyrosyl-tRNA synthetase, putative (Trypanosoma cruzi (strain CL Brener)); assay: Trypanosoma cruzi tyrosyl tRNA synthetase (TcYRS) SOP; format: functional; details: 30 µM
[10] = biological target: Chromo domain-containing protein 1 (Saccharomyces cerevisiae (strain ATCC 204508 / S288c) (Baker's yeast)) (UniProt P32657); assay: ScCHD-1 Enzyme Inhibition Assay; format: functional; details: 30 µM; further: in the data most compounds retested in dose-response had high values
Sequence of Chromo domain-containing protein 1 (Saccharomyces cerevisiae (strain ATCC 204508 / S288c) (Baker's yeast)) (P32657 whole entry, the tested form may be a part): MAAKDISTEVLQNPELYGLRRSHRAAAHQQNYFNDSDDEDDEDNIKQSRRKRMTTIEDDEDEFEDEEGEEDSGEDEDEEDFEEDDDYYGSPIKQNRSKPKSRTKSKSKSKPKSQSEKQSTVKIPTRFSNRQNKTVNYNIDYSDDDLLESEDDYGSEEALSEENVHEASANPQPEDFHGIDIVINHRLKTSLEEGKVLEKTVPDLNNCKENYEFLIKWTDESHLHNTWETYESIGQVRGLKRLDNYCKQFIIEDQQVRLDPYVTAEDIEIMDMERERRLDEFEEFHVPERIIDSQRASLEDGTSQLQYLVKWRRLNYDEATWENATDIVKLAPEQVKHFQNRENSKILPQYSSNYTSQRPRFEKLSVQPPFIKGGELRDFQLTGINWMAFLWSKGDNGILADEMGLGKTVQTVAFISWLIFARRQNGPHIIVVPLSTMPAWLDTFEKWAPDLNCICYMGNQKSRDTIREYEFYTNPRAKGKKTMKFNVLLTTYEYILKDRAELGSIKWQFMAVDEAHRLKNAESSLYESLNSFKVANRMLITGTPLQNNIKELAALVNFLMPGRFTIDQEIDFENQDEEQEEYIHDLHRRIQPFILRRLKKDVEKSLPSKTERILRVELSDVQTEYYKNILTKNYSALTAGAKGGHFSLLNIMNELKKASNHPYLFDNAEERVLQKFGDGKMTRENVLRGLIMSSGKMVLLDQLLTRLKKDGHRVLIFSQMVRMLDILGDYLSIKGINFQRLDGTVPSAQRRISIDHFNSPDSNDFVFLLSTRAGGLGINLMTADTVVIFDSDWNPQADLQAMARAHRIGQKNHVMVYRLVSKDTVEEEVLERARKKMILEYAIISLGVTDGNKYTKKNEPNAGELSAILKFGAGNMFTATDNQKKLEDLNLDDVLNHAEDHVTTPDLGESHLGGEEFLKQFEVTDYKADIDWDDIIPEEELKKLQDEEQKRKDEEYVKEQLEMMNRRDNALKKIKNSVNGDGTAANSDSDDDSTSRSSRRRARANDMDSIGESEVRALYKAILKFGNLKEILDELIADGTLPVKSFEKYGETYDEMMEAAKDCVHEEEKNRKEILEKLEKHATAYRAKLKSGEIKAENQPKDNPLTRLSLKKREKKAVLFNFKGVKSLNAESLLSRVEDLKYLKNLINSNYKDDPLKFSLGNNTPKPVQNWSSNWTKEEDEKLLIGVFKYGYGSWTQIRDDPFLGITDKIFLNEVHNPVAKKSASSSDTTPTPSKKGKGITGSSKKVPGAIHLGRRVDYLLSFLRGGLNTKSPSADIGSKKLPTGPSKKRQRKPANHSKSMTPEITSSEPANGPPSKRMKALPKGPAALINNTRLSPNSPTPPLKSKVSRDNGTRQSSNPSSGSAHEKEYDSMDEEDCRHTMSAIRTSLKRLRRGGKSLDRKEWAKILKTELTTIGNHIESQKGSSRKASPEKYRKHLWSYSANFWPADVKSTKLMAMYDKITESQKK

Sequence of Protein translocase subunit SecA (Escherichia coli (strain K12)) (P10408 whole entry): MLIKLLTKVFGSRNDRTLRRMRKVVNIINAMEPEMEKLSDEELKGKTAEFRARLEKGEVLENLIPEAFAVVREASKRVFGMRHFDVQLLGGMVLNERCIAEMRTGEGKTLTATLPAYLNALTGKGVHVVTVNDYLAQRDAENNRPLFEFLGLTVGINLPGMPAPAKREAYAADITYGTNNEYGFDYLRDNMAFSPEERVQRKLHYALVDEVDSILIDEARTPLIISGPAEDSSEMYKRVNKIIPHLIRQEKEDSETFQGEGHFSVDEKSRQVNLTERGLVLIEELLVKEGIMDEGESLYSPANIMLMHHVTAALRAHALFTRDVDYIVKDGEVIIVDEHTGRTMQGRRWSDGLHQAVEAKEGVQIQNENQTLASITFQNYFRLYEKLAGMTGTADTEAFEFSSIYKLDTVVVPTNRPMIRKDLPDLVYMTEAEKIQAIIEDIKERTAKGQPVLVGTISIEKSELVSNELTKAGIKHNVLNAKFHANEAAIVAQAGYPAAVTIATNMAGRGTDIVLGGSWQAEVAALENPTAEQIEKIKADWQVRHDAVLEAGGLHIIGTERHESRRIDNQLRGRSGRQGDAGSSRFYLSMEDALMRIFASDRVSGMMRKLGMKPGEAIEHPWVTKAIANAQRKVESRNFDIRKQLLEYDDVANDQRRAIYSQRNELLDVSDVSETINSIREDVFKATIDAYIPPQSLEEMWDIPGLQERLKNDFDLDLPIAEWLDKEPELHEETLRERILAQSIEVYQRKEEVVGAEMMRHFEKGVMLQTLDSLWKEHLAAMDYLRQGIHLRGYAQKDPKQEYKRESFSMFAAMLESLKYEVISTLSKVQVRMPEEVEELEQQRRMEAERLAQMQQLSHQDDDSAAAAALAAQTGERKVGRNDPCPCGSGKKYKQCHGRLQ

Row | SMILES | Percent Effect [1] [%] | Percent Effect [2] [%] | Percent Effect [3] [%] | Percent Effect [4] [%] | Percent Effect [5] [%] | Percent Effect [6] [%] | Percent Effect [7] [%] | Percent Effect [8] [%] | Percent Effect [9] [%] | Percent Effect [10] [%]
1 | CS(=O)(=O)NCC1CCCN(C(=O)COCC(F)(F)F)C1 (stereo not given) | -0.972 | 15.4 | 0.69 | 0.845 | 2.87 | 6.57 | 9.12 | 2.39 | 22.9 | -7.07
2 | Cc1cc(C)n(CC2CCCN2CCS(=O)(=O)c2ccccc2)n1 (stereo not given) | -0.665 | -7.69 | -1.27 | 0.845 | 9.43 | -2.47 | 18.7 | 1.44 | -1.21 | 1.56
3 | CNc1cncc(C2CCCN2Cc2c[nH]cn2)n1 (stereo not given) | -0.293 | 9.33 | -0.612 | -4.14 | 2.21 | 7.88 | 5.77 | 5.29 | 15 | -25.9
4 | c1cnc(OCc2nnc3n2CCN(CC2CC2)C3)nc1 | -6.05 | 1.3 | 5.56 | 2.04 | -5.67 | 2.91 | -10.7 | 3.68 | 7.69 | 2.01
5 | Cn1cc(CN2CCCN(C(=O)c3cc[nH]n3)CC2)cn1 | -1.81 | 5.13 | -4.2 | 4.22 | -0.41 | -6.57 | 23.7 | 0.478 | 13.2 | -1.64
6 | Cc1occc1CNC(=O)N(CCCO)C1CCc2ccccc21 (stereo not given) | -4.54 | 10.7 | 5.35 | 3.41 | -1.77 | 4.33 | 16.1 | 2.63 | 7.69 | -8.92
7 | Cc1noc(C(C)C)c1C(=O)NCCN1CCCCCC1=O | 0.794 | 20.8 | 3.57 | 1.68 | 1.02 | 14.9 | -6.97 | 6.86 | 16.5 | -7.87
8 | O=C(c1ccco1)N1CCC2(CCC(=O)N2Cc2cccc(F)c2)CC1 | -1.47 | 14.3 | 3 | -1.31 | 0 | 6.09 | -5.56 | 5.8 | 10 | -5.07
9 | CCc1cc(O)nc(C2CCCN2C(=O)c2cccnc2)n1 (stereo not given) | 5.68 | 14.7 | -8.39 | -6.71 | 3.1 | 15.1 | 13 | 0 | 5 | -14.4
10 | COCC(C)NC(=O)c1cc(Br)c2c(c1)OCCO2 (stereo not given) | -0.916 | 5.33 | 4.72 | -4.82 | 8.43 | 8.74 | 10.6 | -2.63 | 2.56 | -7.03
11 | Cc1noc(C(C)C)c1C(=O)NCCCN1CCCC1 | -2.44 | 26 | 0.986 | 1.12 | -3.48 | 12.1 | 8.55 | 7.84 | 30.6 | -13.2
12 | Cn1ccc(C(=O)NCc2cccc(N3CCCCC3=O)c2)cc1=O | 2.38 | 13 | 8.44 | -0.373 | -2.66 | 27.5 | 14.9 | 9.8 | 21.2 | -9.09
13 | CCc1cc(C(F)(F)F)c2c(C)nn(CC(=O)O)c2n1 | 2.1 | 9.33 | -6.26 | -4.14 | 9.29 | 11 | 15.7 | 1.06 | 10 | -20.4
14 | O=C1CC(c2ccccc2)C2(CCN(Cc3ccccn3)CC2)N1 (stereo not given) | 0.295 | 22.1 | -3.53 | -5.25 | 3.2 | 8.33 | 18.5 | 7.73 | 15 | -9.1
15 | CCNC(=O)[C@@H]1C[C@@H](NC(=O)c2cccnc2O)CN1Cc1ccsc1 | -5.31 | 16.2 | 11.3 | 3.59 | 17.1 | 19.2 | 2.29 | 6.92 | 21.9 | -4.37
16 | CN(C)CCCn1ccnc1C1CCCN(c2cc(N)ncn2)C1 (stereo not given) | -10.5 | 2.7 | 2.22 | -3.59 | -2.45 | 4.97 | -11 | 7.98 | 4.88 | 4.53
17 | Cc1ccc(C(=O)N2CCC3(CC2)CC(N2CCOCC2)C3)cc1 | -2.43 | 9.09 | -5.57 | 1.31 | 0.457 | -3.18 | -1.46 | 3.87 | 2.5 | 0.386
18 | Cc1cnn(CC2CCCCN2C(=O)c2cc(Cl)c[nH]2)c1 (stereo not given) | -3.19 | 20.8 | 10.9 | 6.53 | -5.53 | 6.67 | 15.7 | 5.88 | 23.5 | -9.18
19 | CCc1[nH]ncc1C(=O)N1CCCC(n2ccnc2C(C)C)C1 (stereo not given) | -3.48 | 13.3 | 5.91 | 0 | 0.887 | 0.763 | 25.5 | 3.68 | 10.3 | -5.4
20 | CCc1nccn1C1CCCN(C(=O)Cc2ccc(OC)c(F)c2)C1 (stereo not given) | -7.36 | 16 | 14.5 | -1.21 | 1.77 | 7.38 | 13 | 6.84 | 10.3 | -9.19
21 | COCc1nc(C(=O)N2CCCC(n3cccn3)C2)cs1 (stereo not given) | -1.77 | 13 | 6.57 | -4.29 | 2.25 | 8.6 | -4.23 | 2.94 | 16.5 | -6.38
22 | O=C(CC1CCCC1)N1C[C@@H]2CCN(c3cccnc3)C[C@@H]2C1 | -3.01 | 3.9 | 3.29 | -3.94 | 2.28 | 19.3 | 35.3 | 2.9 | 0 | -2.18
